Common to all, as to conditions: treatment time: 24 h
The subject of experiment [1] is A549-ACTB-RAB5A. The experiment is described as follows: lowest phenotypically active concentration; higher = less potent. An outline of the steps:
(§1)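 Four wells per concentration (0.3, 1, 3 or 9 µM) were treated for 24 h in each of fifteen gene-edited reporter lines from A549, HepG2 and WPMY1 cells, then imaged live. After normalising live-cell features to solvent control wells, deviation was defined as ≥3 of 4 wells lying past the 95th percentile of control Euclidean distances. Reproducibility was defined as a median replicate Pearson correlation above the 95th percentile of non-replicates. Both had to hold for phenotypic activity.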

Experiment [2] concerns A549-GM130-SQSTM1. The experiment is described as above. An outline of the steps: as §1
In experiment [3] the test system is A549-TUBA1B-RELA. Described as above. An outline of the steps: as §1
The test system of experiment [4] is HepG2-ACTB-RAB5A. The description is as above. The method, boiled down:
as §1

Experiment [5] has as its system WPMY1-GM130-SQSTM1. Described as above. The method, boiled down:
as §1

Experiment [6] relates to A549-ACTB-RAB5A. The experiment is described as follows: phenotypically active (imaging signature differs from DMSO and reproducible) at any of 0.3-9 uM (binary (1 = active, 0 = inactive)); higher = active. The method, boiled down:
as §1

The next experiment has as its system A549-CANX-COX4. The description is as above. The method, boiled down:
as §1

Experiment [7] relates to A549-GM130-SQSTM1. The experiment is described as above. The method, boiled down:
as §1

The next experiment concerns A549-TP53BP1-CLTA. The description is as above. An outline of the steps: as §1
Experiment [8] concerns A549-TUBA1B-RELA. The description is as above. The method, boiled down:
as §1

Experiment [9] concerns HepG2-ACTB-RAB5A. Described as above. The method, boiled down: as §1
In the next experiment the test system is HepG2-CANX-COX4. The experiment is described as above. An outline of the steps:
as §1

The next experiment concerns HepG2-GM130-SQSTM1. Described as above. An outline of the steps: as §1
The next experiment concerns HepG2-TP53BP1-CLTA. Described as above. An outline of the steps:
as §1

A further experiment deals with HepG2-TUBA1B-RELA. The experiment is described as above. An outline of the steps: as §1
The subject of another experiment is WPMY1-ACTB-RAB5A. The experiment is described as above. The method, boiled down:
as §1

For another experiment, the system named is WPMY1-CANX-COX4. The description is as above. An outline of the steps: as §1
The test system of experiment [10] is WPMY1-GM130-SQSTM1. The experiment is described as above. An outline of the steps: as §1
The test system of a further experiment is WPMY1-TP53BP1-CLTA. Described as above. An outline of the steps: as §1
Another experiment deals with WPMY1-TUBA1B-RELA. The experiment is described as above. The method, boiled down: as §1

SMILES strings stand for the structures.

For `CC(CN(C)C)CN1c2ccccc2Sc2ccccc21.CC(CN(C)C)CN1c2ccccc2Sc2ccccc21` (stereo unspecified) [alimemazine], the “lowest phenotypically active concentration” value was 9 µM with A549-ACTB-RAB5A [1]; 9 µM with A549-GM130-SQSTM1 [2]; 9 µM in the experiment on A549-TUBA1B-RELA [3]; 9 µM in the experiment on HepG2-ACTB-RAB5A [4]; not above 0.3 µM in the experiment on WPMY1-GM130-SQSTM1 [5]. Besides, the phenotypically active in the experiment on A549-ACTB-RAB5A [6] was 1 (active); with A549-CANX-COX4, 0 (inactive); with A549-GM130-SQSTM1 [7], 1 (active); in the experiment with A549-TP53BP1-CLTA, 0 (inactive); in the experiment on A549-TUBA1B-RELA [8], 1 (active); in the experiment with HepG2-ACTB-RAB5A [9] it was 1 (active). Further, the phenotypically active with HepG2-CANX-COX4 is 0 (inactive); with HepG2-GM130-SQSTM1 it was 1 (active); with HepG2-TP53BP1-CLTA, 1 (active); with HepG2-TUBA1B-RELA, 1 (active); in the experiment with WPMY1-ACTB-RAB5A it was 1 (active); with WPMY1-CANX-COX4, 0 (inactive). Further, the figures for the phenotypically active in the experiment on WPMY1-GM130-SQSTM1 [10], with WPMY1-TP53BP1-CLTA and with WPMY1-TUBA1B-RELA were 1 (active), 0 (inactive) and 1 (active), respectively.
On to `CC(CN1c2ccccc2Sc2ccccc21)N(C)C` (stereo unspecified) [promethazine], for which the “lowest phenotypically active concentration” value in the experiment with A549-ACTB-RAB5A [1], in the experiment with A549-GM130-SQSTM1 [2], with A549-TUBA1B-RELA [3], in the experiment on HepG2-ACTB-RAB5A [4] and in the experiment on WPMY1-GM130-SQSTM1 [5] was 9 µM in each case. In addition, the phenotypically active with A549-ACTB-RAB5A [6] was 1 (active); in the experiment with A549-CANX-COX4 it was 0 (inactive); in the experiment with A549-GM130-SQSTM1 [7], 1 (active); with A549-TP53BP1-CLTA, 0 (inactive); in the experiment on A549-TUBA1B-RELA [8], 1 (active); in the experiment with HepG2-ACTB-RAB5A [9] it was 1 (active). In addition, the phenotypically active in the experiment on HepG2-CANX-COX4 is 0 (inactive); with HepG2-GM130-SQSTM1 it was 1 (active); with HepG2-TP53BP1-CLTA, 1 (active); with HepG2-TUBA1B-RELA it was 1 (active); with WPMY1-ACTB-RAB5A it was 1 (active); with WPMY1-CANX-COX4 it was 0 (inactive). Further, the phenotypically active in the experiment on WPMY1-GM130-SQSTM1 [10], in the experiment on WPMY1-TP53BP1-CLTA and with WPMY1-TUBA1B-RELA was 1 (active) throughout.
Take `c1ccc(CN(CC2=NCCN2)c2ccccc2)cc1` [antazoline]: the “lowest phenotypically active concentration” value worked out at 3 µM in the experiment on A549-ACTB-RAB5A [1], 9 µM in the experiment with A549-GM130-SQSTM1 [2] and 9 µM with A549-TUBA1B-RELA [3]. Further, the phenotypically active in the experiment on A549-ACTB-RAB5A [6] is 1 (active); in the experiment with A549-CANX-COX4 it was 0 (inactive); in the experiment on A549-GM130-SQSTM1 [7] it was 1 (active); with A549-TP53BP1-CLTA, 0 (inactive); in the experiment on A549-TUBA1B-RELA [8], 1 (active); in the experiment with HepG2-ACTB-RAB5A [9] it was 0 (inactive). The phenotypically active in the experiment with HepG2-CANX-COX4, in the experiment on HepG2-GM130-SQSTM1, in the experiment with HepG2-TP53BP1-CLTA, in the experiment with HepG2-TUBA1B-RELA, with WPMY1-ACTB-RAB5A and in the experiment on WPMY1-CANX-COX4 was 0 (inactive) throughout. In addition, the phenotypically active in the experiment with WPMY1-GM130-SQSTM1 [10], in the experiment with WPMY1-TP53BP1-CLTA and with WPMY1-TUBA1B-RELA was 0 (inactive) throughout.
Regarding `Fc1ccc([C@@H]2CCNC[C@H]2COc2ccc3c(c2)OCO3)cc1` [paroxetine], the “lowest phenotypically active concentration” value was 3 µM in the experiment on A549-ACTB-RAB5A [1]; 3 µM with A549-GM130-SQSTM1 [2]; 3 µM in the experiment on A549-TUBA1B-RELA [3]; 9 µM in the experiment on HepG2-ACTB-RAB5A [4]; 9 µM in the experiment with WPMY1-GM130-SQSTM1 [5]. The phenotypically active in the experiment on A549-ACTB-RAB5A [6] was 1 (active); in the experiment on A549-CANX-COX4 it was 0 (inactive); with A549-GM130-SQSTM1 [7], 1 (active); in the experiment on A549-TP53BP1-CLTA it was 0 (inactive); with A549-TUBA1B-RELA [8] it was 1 (active); in the experiment with HepG2-ACTB-RAB5A [9], 1 (active). The phenotypically active in the experiment with HepG2-CANX-COX4 was 0 (inactive); in the experiment on HepG2-GM130-SQSTM1, 1 (active); in the experiment with HepG2-TP53BP1-CLTA, 1 (active); in the experiment with HepG2-TUBA1B-RELA, 1 (active); in the experiment on WPMY1-ACTB-RAB5A, 1 (active); with WPMY1-CANX-COX4, 1 (active). For the same molecule, the phenotypically active in the experiment with WPMY1-GM130-SQSTM1 [10], in the experiment on WPMY1-TP53BP1-CLTA and in the experiment with WPMY1-TUBA1B-RELA was 1 (active) in each case.
Regarding `CC(C)(C)n1nc(-c2ccc(Cl)cc2)c2c(N)ncnc21`, the “lowest phenotypically active concentration” value worked out at 1 µM with A549-ACTB-RAB5A [1], 9 µM with A549-TUBA1B-RELA [3] and 3 µM in the experiment with HepG2-ACTB-RAB5A [4]. Besides, the phenotypically active in the experiment on A549-ACTB-RAB5A [6] is 1 (active); in the experiment on A549-CANX-COX4, 0 (inactive); in the experiment with A549-GM130-SQSTM1 [7], 0 (inactive); in the experiment on A549-TP53BP1-CLTA, 0 (inactive); with A549-TUBA1B-RELA [8], 1 (active); in the experiment on HepG2-ACTB-RAB5A [9], 1 (active). Also, the phenotypically active was 0 (inactive) with HepG2-CANX-COX4; 0 (inactive) in the experiment with HepG2-GM130-SQSTM1; 1 (active) in the experiment on HepG2-TP53BP1-CLTA; 0 (inactive) in the experiment with HepG2-TUBA1B-RELA; 0 (inactive) in the experiment with WPMY1-ACTB-RAB5A; 0 (inactive) in the experiment on WPMY1-CANX-COX4. The phenotypically active in the experiment on WPMY1-GM130-SQSTM1 [10], with WPMY1-TP53BP1-CLTA and in the experiment with WPMY1-TUBA1B-RELA was 0 (inactive) in each case.
